What all share (details): concentration: 10 µM; 24 h
Test [1] concerns HCC1569. The test is described as follows: cell number relative to DMSO (% of DMSO); higher = more cells (less growth inhibition / toxicity). Summed up: (§1)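 After 24 h at 37 °C with compounds at 10 µM, in triplicate, HCC1569 and TDF cells were fixed with 3.7% formaldehyde. Immunostaining used a rabbit anti-H1.0 antibody and an AlexaFluor 647 secondary, with DAPI, and six fields per well were imaged at ×10. H1.0 nuclear intensity or cell number is presented as percent of the plate control, from the median of replicates, with HCC1569 values smoothed for positional effects.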

For test [2], the system named is TDF. The description is as above. Summed up:
as §1

Test [3] has as its system TDF. The test is described as follows: H1.0 immunofluorescence intensity relative to DMSO (% of DMSO); higher = stronger H1.0 induction, active = 120 or more. The method, boiled down: as §1
For test [4], the system named is HCC1569. The test is described as follows: H1.0 immunofluorescence intensity relative to DMSO (% of DMSO); higher = stronger H1.0 induction, active = 140 or more. Summed up: as §1

± gives the standard deviation of the averaged measurements.
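For H1.0 immunofluorescence intensity relative to DMSO in this document: TDF is a line of transformed human dermal fibroblasts of mesenchymal origin.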
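For cell number relative to DMSO in this document: TDF denotes transformed human dermal fibroblasts of mesenchymal origin.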

For `COc1ccc(C2CC(c3ccccc3)=NN2c2ccc(S(N)(=O)=O)cc2)cc1` (stereo unspecified), the cell number in test [1] worked out at 95.8; in test [2], 97.9. In addition, the H1.0 immunofluorescence intensity in test [3] is 91.3 (inactive); in test [4] it was 114 (inactive).
Turning to `COc1cc(O)c2c(=O)c(O)c(-c3ccc(O)c(O)c3)oc2c1` [Rhamnetine], the figures for the cell number in test [1] and in test [2] were 91.7 and 89.5, respectively. Further, the values for the H1.0 immunofluorescence intensity in test [3] and in test [4] were 93 (inactive) and 130 (inactive), respectively.
The matching figures for `Br.CN1CCc2c(cc(O)c(O)c2Cl)C(c2cccc(Cl)c2)C1` (stereo unspecified): 89.6, 81.1, 91.9 (inactive) and 112 (inactive).
In the same order, the values of `COc1ccc2cc3[n+](cc2c1OC)CCc1cc2c(cc1-3)OCO2.Cl` are 99.4, 77.9, 97.4 (inactive) and 101 (inactive).
Regarding `CCN1CCCC1CNC(=O)c1cc(S(=O)(=O)CC)c(N)cc1OC` (stereo unspecified) [Amisulpride], the cell number in test [1] was 107; in test [2], 84.5. For the same compound, the H1.0 immunofluorescence intensity was 104 (inactive) in test [3] and 96.7 (inactive) in test [4].
As to `COc1cc2c(cc1-c1c(C)noc1C)ncc1[nH]c(=O)n([C@H](C)c3ccccn3)c12`, the values for the cell number in test [1] and in test [2] were 75 and 66.3, respectively. The H1.0 immunofluorescence intensity in test [3] is 138 (active); in test [4], 218 (active).
The matching figures for `CC(C)(C)c1cnc(CSc2cnc(NC(=O)C3CCNCC3)s2)o1`: 105, 102, 95 (inactive) and 100 (inactive).
In the same order, the values of `CN1CCC(c2c(O)cc(O)c3c(=O)cc(-c4ccccc4Cl)oc23)C(O)C1` (stereo unspecified) [Alvocidib] are 59.4, 19.9, 132 (active) and 111 (inactive).
The matching figures for `O=c1cc(-c2ccc(O)c(O)c2)oc2cc(O)cc(O)c12` [Luteolin]: 74.6 ± 15, 62.6 ± 57, 124 (active) and 120 (inactive).

For the origin of these results see the supplement of paper PMC7156485.
